Bioassay records (PubChem BioAssay)
Shown are actives, neighbours in structure and some others; about 19% of the full set was active somewhere.
HT1080 IDH1KD tx: qHTS for induction of synthetic lethality in tumor cells producing 2HG: qHTS for the HT-1080-IDH1KD cell line; HT-1080 IDH1 knockdown viability, ATP luminescence, 48 h; Potency, µM (titrated, usually from 46.1 µM), for the others: at the highest dose activity, negative = toxicity, most hits filed as cytotoxic; hit rate 2% among 360,000; AID 686971, 2013;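 also: 0% = DMSO wells and -100% = cell-free medium wells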
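Viability of IDH1-knockdown HT-1080 fibrosarcoma cells was assessed by CellTiter-Glo after 48 h at 37 °C with titrated compound; concentration-effect curves were classified by fit quality and response size.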
KB-3-1 cytotox: qHTS assay for MDR1-selective chemotherapeutics: Primary screen using the parental adenocarcinoma cell KB-3-1. KB-3-1 viability, CellTiter-Glo ATP luminescence, 72 h. Potency, µM (doses to about 46.1 µM), usual class: cytotoxic. hit rate 1.4% among 400,000; also: nearly all actives have a fitted effect of over 60% in size
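72 h, 37 °C compound treatment of KB-3-1 parental cells; CellTiter-Glo added, 10 min, luminescence read. Data corrected against DMSO-only plates and normalized before curve fitting.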
DT40 TDP1 CPT: qHTS for Inhibitors of human tyrosyl-DNA phosphodiesterase 1 (TDP1): qHTS in cells in presence of CPT; chicken DT40 Tdp1-/-;hTDP1 cells + 20 nM CPT, ATP luminescence, 48 h; AID 686979, 2013; hit rate 12% among 420,000; Potency, µM (top dose mostly 46.2 µM), for inactives: at the top dose activity change, negative = growth inhibition, hits mostly inhibitors; also: nearly all actives have a fitted effect of over 55% in size
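Chicken DT40 Tdp1-/- cells complemented with human TDP1, 400 cells/well, exposed to compounds plus 20 nM camptothecin for at least 48 h at 37 C; viability read as ATP content by CellTiter-Glo luminescence.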
DT40 TDP1 no CPT: qHTS for Inhibitors of human tyrosyl-DNA phosphodiesterase 1 (TDP1): qHTS in cells in absence of CPT | hit rate 15% among 420,000 | Potency, µM (doses to about 46.2 µM), inactives show top-dose activity change, negative = growth inhibition, hits mostly inhibitors | DT40 Tdp1-/- hTDP1 cells, no CPT, ATP luminescence, 48 h; also: nearly all actives have a fitted effect of over 55% in size
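Growth of hTDP1-complemented DT40 Tdp1-knockout cells is measured by ATP luminescence after at least 48 hr compound exposure at 37 °C, with DMSO substituting for the 20 nM CPT used in the parallel screen.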
KB-V1 cytotox: qHTS assay for MDR1-selective chemotherapeutics: Primary screen using the drug-selected MDR subline cells KB-V1 | KB-V1 MDR cells viability, CellTiter-Glo, 72 h | Potency, µM (highest dose often 46.1 µM), actives largely listed as cytotoxic | hit rate 3.4% among 400,000 | AID 1347076, 2019; also: nearly all actives have a fitted effect of over 60% in size
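Following 72 h at 37 degrees C with compound, KB-V1 cell viability was read by CellTiter-Glo luminescence, medium being phenol-red-free DMEM plus 10% FBS; concentration-response parameters came from normalized, curve-fitted qHTS data.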
HT1080-NT tox: qHTS for induction of synthetic lethality in tumor cells producing 2HG: qHTS for the HT-1080-NT fibrosarcoma cell line; HT-1080-NT fibrosarcoma viability, CellTiter-Glo ATP luminescence, 48 h; hit rate 1.6% among 360,000; Potency, µM (titrated, usually from 46.1 µM), for inactives: at the top dose activity, negative = less viability, actives largely listed as cytotoxic;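 also: NT is the 2HG producing partner of a matched IDH1 knockdown line; 0% = DMSO-treated cells and -100% = media-only wells without cells; nearly all actives have a fitted effect of over 55% in size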
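Fibrosarcoma NT cells, 750 per well in 5% FBS RPMI, were exposed to compound for 48 hours. Viability: CellTiter-Glo luminescence.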
Numbers without * were called inactive; i = inactive; ? = inconclusive; nt = no result shown; [ ] = dose if it differs, or a comment. Calls follow the shape of the dose curve; as a rule, active = well fitted curve in the direction sought with a large enough effect; inconclusive = small, poorly fitted or top-dose-only effect, or another doubt; inactive = no such curve, though single readings can be large; an effect the other way counts as inactive or inconclusive. Unless noted, % is scaled to controls: 0 for no effect and ±100 for the full control effect; potency is read from the fitted curve at half-maximal effect.

SMILES	HT1080 IDH1KD tx	KB-3-1 cytotox	DT40 TDP1 CPT	DT40 TDP1 no CPT	KB-V1 cytotox	HT1080-NT tox
NCCCNC(=O)c1ccc(/C=N/O)nc1	21%	i	33%	-3%	i	15%
Cc1c(C(=O)N2CCN(S(=O)(=O)c3ccc(F)cc3)CC2)oc2ccccc12	4%	i	?	?	i	8%
O=c1c(-c2ccccc2)n[nH]c2ccccc12	1%	i	-6%	?	i	-1%
Cc1ccc2nc(Nc3nc(CSc4nnnn4-c4ccccc4)cc(=O)[nH]3)nc(C)c2c1	3%	?	-91%	-98%	i	3%
COC(C/C=C/C(=O)[C@H](C)OCc1ccccc1)OC	?	?	5.2µM*	7.3µM*	?	21%
CCCn1nc(C(=O)Nc2ccc(S(=O)(=O)Nc3ncccn3)cc2)c2ccccc2c1=O	-5%	i	-26%	-13%	i	-8%
CCOc1cc(/C=C2\C(=O)ON=C2c2ccccc2)ccc1OC	-3%	i	23µM*	18µM*	?	0%
CCc1sc(N2C(=O)C3C4CCC(C4=C(C)C)C3C2=O)nc1-c1ccccc1 (configuration not stated)	-22%	i	-6%	-26%	12µM*	-28%
Cc1cccc(C)c1NC(=S)N(CCN1CCCCCC1)Cc1ccco1	-6%	i	?	18µM*	?	-12%
CN1CC[C@]2(CCN3CCc4c(oc5ccccc45)[C@@H]3C2)N(C)C1=O	-3%	i	?	18µM*	?	?
Cn1cc([C@]2(O)C(=O)Nc3c(F)cccc32)c2ccccc21	-6%	i	-9%	-6%	i	-7%
O=C(CC(=O)c1c(F)cccc1Cl)c1ccccc1O	?	i	?	12µM*	?	?
COc1ccc(NS(=O)(=O)c2ccc(OC)c(NC(=O)CNC(=O)c3ccc(OC)cc3)c2)cc1	0%	i	-25%	-19%	i	-1%
Cc1ccc(S(=O)(=O)c2nc(S(=O)(=O)c3ccc(C)cc3)c(NCCCOC(C)C)s2)cc1	nt	i	?	16µM*	?	nt
CC(C)(C)C1CCC(=NNc2nc3ccccc3[nH]2)CC1 (configuration not stated)	?	i	-15%	?	i	-19%
CCOC(=O)c1ccc(N2C(=O)c3n[nH]c(-c4ccco4)c3C2c2ccccc2OC)cc1 (configuration not stated)	nt	i	18µM*	6.5µM*	?	nt
Cc1cccc(C2=NOC(=O)/C2=C\c2ccccc2F)c1	2%	i	-24%	2.6µM*	i	-1%
COc1ccc(Nc2nc(C)nc3sc4c(c23)CCC4)cc1O	-13%	?	15µM*	13µM*	5.8µM*	?
CCN(CC(=O)N1CCOCC1)S(=O)(=O)c1ccc(Cl)cc1	19%	i	15%	-9%	i	5%
O=c1c(O)c(-c2ccc(O)c(O)c2)oc2cc(O)ccc12	-2%	i	23µM*	6.7µM*	i	-13%
Cc1cccc(CNS(=O)(=O)c2ccc3[nH]c(=O)ccc3c2)c1	nt	i	?	-18%	i	nt
Cc1ccc(S(=O)(=O)Cc2ccc(C(=O)N3CCCCCC3)o2)cc1	0%	i	?	-27%	i	0%
CCC(C(=O)NC1CCCC1)N(C(=O)c1snc(C(N)=O)c1N)c1ccc(C)cc1C (configuration not stated)	16%	i	?	18µM*	?	20%
CCNc1ncc2nc(-c3cn(C)c4ccccc34)c(=O)n(CCC#N)c2n1	nt	nt	-2%	3%	nt	nt
COc1cccc(NC(=O)CN(C)C(=O)c2cc(-c3ccc(F)cc3)nc3ccccc23)c1	-30%	i	?	?	?	-15%
SMILES	HT1080 IDH1KD tx	KB-3-1 cytotox	DT40 TDP1 CPT	DT40 TDP1 no CPT	KB-V1 cytotox	HT1080-NT tox
Cc1cc2c(n1-c1ccc(C(=O)NCCc3ccc(Cl)cc3)cc1)CCCC2	nt	i	?	26µM*	i	nt
O=C(Nc1ccc2c(c1)nc1n2CCSC1)c1ccccc1	1%	?	-29%	-30%	13µM*	-1%
COC(=O)c1ccc(OCC2c3cc(OC)c(OC)cc3CCN2C(=O)c2ccccc2F)cc1 (configuration not stated)	nt	i	?	18µM*	i	nt
C[C@]12CCC(=O)C=C1[C@@H]1C[C@@H]1[C@H]1[C@@H]3[C@@H]4C[C@@H]4[C@@]4(CCC(=O)O4)[C@@]3(C)CC[C@@H]12	nt	nt	8.4µM*	7.5µM*	nt	nt
COc1ccc(C2(C)CC(=O)NC2=O)cc1 (configuration not stated)	12%	i	-11%	23%	i	21%
CC(=O)c1cccc(NC(=O)Cc2coc3cc4c(cc23)CCC4)c1	-18%	i	?	6.5µM*	i	-18%
O=C(c1cccs1)C1CCCN(Cc2nc(Cc3ccccc3F)no2)C1 (configuration not stated)	0%	i	-20%	-30%	i	-2%
O=c1c2ccccc2cnn1Cc1n[nH]c(=S)n1-c1ccccc1	4%	i	9%	-16%	i	16%
Cc1c(NC(=O)/C(C#N)=C\c2cccs2)c(=O)n(-c2ccccc2)n1C	0%	i	-16%	-20%	i	5%
COc1cc2c(cc1OC)C(c1ccccc1Cl)N(C)CC2 (configuration not stated)	-1%	i	?	-22%	i	0%
O=C(NOC(=O)c1ccccc1)c1ccccc1	-8%	i	?	23µM*	i	-5%
